a7 integrin act: activates integrin-mediated alleviation for muscular dystrophy | alpha7betagal myoblasts, beta-gal FDG fluorescence, 48 h | Potency, µM (titrated, usually from 38.3 µM), for the others: at the highest dose activation, hits mostly activators | hit rate 0.064% among 350,000 | AID 624291;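 also: potency is read from the fitted curve at half-maximal effect; 100% = response of the positive control SU9516; nearly all actives have a fitted effect of over 60% in size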
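Alpha7betagal+/- myoblasts (passage 13) were plated 16-24 hr, then exposed to compounds (1:260 dilution of DMSO stock) for 48 hours at 37C. After MPER lysis, β-galactosidase reporter activity was read as FDG fluorescence (ex 480/em 540) after 30 minutes.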
A-T KAP1 phos: potential ataxia-telangiectasia treatments restoring KAP-1 phosphorylation; hit rate 0.19% among 320,000; Potency, µM (highest dose often 57.5 µM), inactives show top-dose activation, usual class: activators; F2112 A-T fibroblasts, KAP-1 phosphorylation AlphaLISA; neocarzinostatin DNA damage 30 min before lysis; also: potency is read from the fitted curve at half-maximal effect; % of control where 0% means no effect; nearly all actives have a fitted effect of over 45% in size
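ATM-like activity read as KAP-1 phosphorylation via AlphaLISA donor/acceptor antibody pairs after lysis and 6 hr at 25C. Cells were ATM-null patient fibroblasts (F2112, hTERT), dosed 60 min, then exposed to the DSB inducer NCS for 30 min.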
PKM2 activator: activators of human pyruvate kinase M2 | P14618 | purified PKM2, Kinase-Glo ATP luminescence, activation; response scale: 0% is enzyme alone, no compound | Potency, µM (titrated, usually from 57.5 µM), inactives show at the highest dose activation, usual class: activators | hit rate 0.34% among 260,000 | AID 1631; also: potency is read from the fitted curve at half-maximal effect; % is scaled to controls: 0 for no effect and ±100 for the full control effect; nearly all actives have a fitted effect of over 55% in size
Target sequence (P14618 whole entry, looked up): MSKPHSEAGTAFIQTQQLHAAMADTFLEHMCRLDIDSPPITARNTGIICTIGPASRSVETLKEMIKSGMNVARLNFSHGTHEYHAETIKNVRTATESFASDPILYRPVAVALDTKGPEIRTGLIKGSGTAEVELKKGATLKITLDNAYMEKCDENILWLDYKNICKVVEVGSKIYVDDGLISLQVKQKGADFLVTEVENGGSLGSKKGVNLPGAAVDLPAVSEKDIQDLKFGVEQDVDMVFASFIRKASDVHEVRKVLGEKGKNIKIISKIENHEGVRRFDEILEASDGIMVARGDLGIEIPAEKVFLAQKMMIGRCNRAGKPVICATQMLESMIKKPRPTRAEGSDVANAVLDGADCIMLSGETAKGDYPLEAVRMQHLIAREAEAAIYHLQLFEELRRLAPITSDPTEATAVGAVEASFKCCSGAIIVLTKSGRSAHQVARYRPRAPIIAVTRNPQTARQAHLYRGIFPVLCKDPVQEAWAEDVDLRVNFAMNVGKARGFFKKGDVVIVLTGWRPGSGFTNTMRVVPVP
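Purified hPK-M2 (>95%) run at intermediate activity with 0.1 mM ADP and 0.5 mM PEP in 50 mM imidazole pH 7.2, KCl, MgCl2; 1 h room temperature. ATP formed read by Kinase-Glo luminescence; normalized to uninhibited and no-enzyme controls.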
IL-2 act: activators of IL-2; IL-2 activation reporter assay, cell-based qHTS; stimulated with anti-CD3/CD4/CD28 beads; in transgenic mouse T cells; activation, % (series mostly up to about 46 µM); hit rate 0.065% among 360,000; AID 652025; in the data active = activation above about 50%; inconclusive = mostly about 30% to 49%; also: 0% is about no effect
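Using fluorescent plate cytometry, EGFP and DsRed are detected in transgenic mouse T cells stimulated 18 h at 37 degrees C with antibody-coated beads after 60 min compound pretreatment.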
TCR activator: T cell receptor activation | primary human leukocytes, anti-CD3, IL-2 HTRF, 48 h | Potency, µM (titrated, usually from 9.22 µM), for the others: at the highest dose activation of IL-2 secretion, usual class: activators | 330,000 tested, under 10 active; also: % of control where 0% means no effect
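IL-2 produced over 48 hr by a-CD3 bead-stimulated primary human leukocytes exposed to compounds was detected with a homogeneous time-resolved FRET immunoassay, 665nm acceptor signal after 320nm excitation.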
Tb PFK inh-1: blocks T. brucei phosphofructokinase | T. brucei PFK, ADP-Glo luminescence | hit rate 0.17% among 330,000 | AID 485367 | O15648 | Potency, µM (doses to about 57.5 µM), for inactives: top-dose activity, negative = inhibition, actives largely listed as inhibitors;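 also: potency is read from the fitted curve at half-maximal effect; 0% = uninhibited 1x PFK enzyme wells and -100% = no-enzyme wells; nearly all actives have a fitted effect of over 60% in size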
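1.25 nM PFK with 0.5 mM F6P and 0.1 mM ATP in 0.1 M TEA pH 8.0, 5 mM MgCl2, incubated 45 min at room temperature; ADP measured by ADP-Glo luminescence; compounds titrated up to 57 uM.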
TbPFK ATP: orthogonal confirmation of T. brucei phosphofructokinase inhibitors; shares compounds with Tb PFK inh-1; Tb PFK enzyme, ATP depletion, Kinase-Glo Plus luminescence; Potency, µM (top dose mostly 57.5 µM), for the others: top-dose inhibition; hit rate 47% among 1,100; calls by dose curve; also: potency is read from the fitted curve at half-maximal effect; nearly all actives have a fitted effect of over 60% in size
Tb PFK inh-2: validation of T. brucei phosphofructokinase inhibitors; shares compounds with Tb PFK inh-1; purified T. brucei PFK, ADP-Glo luminescence, 45 min; Potency, µM (series often up to 57.5 µM), without a hit: top-dose activity change, negative = inhibition, actives largely listed as inhibitors; hit rate 41% among 1,100; AID 504637;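 also: potency is read from the fitted curve at half-maximal effect; plate controls were full PFK enzyme control for no effect and no enzyme control for full effect; nearly all actives have a fitted effect of over 60% in size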
Starred values were filed as active, the others as inactive; ? = inconclusive; . = no result shown; [ ] = another dose, or the depositor's remark. A selection: hits, their analogues and other compounds. The true share with any hit is near 0.69%. Unless noted, calls follow the shape of the dose curve; as a rule, active = well fitted curve in the direction sought with a large enough effect; inconclusive = small, poorly fitted or top-dose-only effect, or another doubt; inactive = no such curve, though single readings can be large; an effect the other way counts as inactive or inconclusive.

SMILES | a7 integrin act | A-T KAP1 phos | PKM2 activator | IL-2 act | TCR activator | Tb PFK inh-1 | TbPFK ATP | Tb PFK inh-2
CN1[C@H]2CC[C@@H]1C(C(=O)N1CCOCC1)=C(O)C2 | 6.6% | 10.3% | . | -3.8 | -1.6% | 2.1% | . | .
CC(C)n1ncc2c(C(=O)Nc3ccc(S(N)(=O)=O)cc3)cc(C3CC3)nc21 | -37.7% | 12.5% | . | -0.1 | 0.4% | ? | -33.1% | ?
Cc1c(C=O)c2ccccc2n1Cc1ccc([N+](=O)[O-])cc1 | 10.6% | 2.2% | -0.6% | -0.2 | -0.2%[46.1 µM] | -25.1% | . | .
CC(CS(=O)(=O)c1ccc2c(c1)NC(=O)CS2)C(=O)NCc1ccccc1Cl (stereo unspecified) | 10.4% | 5.6% | . | -2.4 | 1.0% | 13.5µM* | 1.69µM* | 1.9µM*
S=C(NCc1ccc(Cl)cc1)Nc1ccncc1 | -33.0% | 6.7% | 2.9% | -5.7 | -6.3% | 8.49µM* | 7.57µM* | 12µM*
CCCNC(=O)Cn1sc2nc(C)cc(C)c2c1=O | 0.0% | -15.2% | -16.9% | 0.3 | -1.0% | 8.49µM* | ? | 8.49µM*
O=[N+]([O-])c1ccc(Sc2cccc[n+]2[O-])c2nonc12 | -93.0% | -11.4% | -24.4% | -3.3 | 9.5% | 10.7µM* | 2.69µM* | 9.53µM*
COc1ccc(CCN)cc1O | . | . | . | 0.2 | 9.5% | . | . | .
O=C(COc1ccc(Cl)cc1)NC1CN2CCC1CC2 (stereo unspecified) | 9.6% | -4.6% | 3.2% | 1.0 | 5.7% | -7.0% | . | .
CC1(C)C(=O)Nc2ccccc2N1C(=O)COC(=O)Cc1ccc(Cl)c(Cl)c1 | ? | 2.3% | . | 0.0 | . | 23.9µM* | ? | ?
O=C1NCN(c2ccccc2)C12CCN(C(c1cc3ccccc3o1)c1nnnn1C1CCCCC1)CC2 (stereo unspecified) | . | . | . | -0.2 | . | . | . | .
Clc1cccc(N2Cc3ccccc3-n3nncc3C2)c1 | . | . | . | 0.4 | . | . | . | .
CC(O)(CS(=O)(=O)c1ccccc1)C(=O)Nc1ccc(C(F)(F)F)cc1 (stereo unspecified) | 4.1%[7.66 µM] | -11.4% | -7.6% | -2.5 | 6.2% | -0.6% | . | .
O=C(NCC1=C(c2ccc3ccccc3c2)C[C@@H]2CC[C@H]1N2Cc1ccco1)c1nccs1 | -35.9% | . | . | -2.5 | . | . | . | .
Cc1ccc(-c2nc3c(c(SCC(=O)Nc4cccc(C(=O)O)c4)n2)Cc2cccc(C)c2O3)cc1 | . | 0.2% | . | . | . | 1.69µM* | 1.07µM* | ?
NS(=O)(=O)c1ccc(CNC(=O)COc2ccc3c4c(c(=O)oc3c2)CCCC4)cc1 | ? | 7.8% | 0.8% | 3.1 | -4.9% | 0.1% | . | .
CCC1(Cc2ccccc2)C(=O)NC(=S)N(C)C1=O (stereo unspecified) | 12.2% | . | . | -2.4 | 4.1% | . | . | .
Oc1ccc(/C=N/NC(=S)Nc2cccnc2)c(O)c1O | -74.9% | -9.9% | 12.0% | 1.8 | -0.7% | ? | 3.01µM* | 7.57µM*
Cn1c(SCC(=O)NCc2ccc(F)cc2)nc2ccccc21 | 4.7% | 1.4% | -30.5% | -2.5 | 1.6% | 0.2% | . | .
Cc1cc(C)nc(SCc2nnc(SCc3ccc([N+](=O)[O-])cc3)n2Cc2ccco2)n1 | -16.5% | 4.4% | -1.4% | 0.1 | 2.6%[46.1 µM] | ? | 10.7µM* | 15.1µM*
Cc1ccc(S(=O)(=O)N2CCN(C(=O)COC(=O)Cc3ccccc3)CC2)c(C)c1 | 0.0% | -1.3% | . | -3.3 | -7.9% | -1.6% | . | .
